Data on five compounds can be found in PubChem BioAssay.

Results filed as inconclusive are left out. Activity calls are given as the source filed them.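 The calls were made as follows, unless noted: active = GFP signal, as percent of the solvent control, above the screen mean plus 3 SD, about 149; inconclusive = no reading because the compound's own fluorescence upset strain identification; inactive = the rest.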

A short description of assay [1]: yeast TOR pathway RPL19A-GFP modulators, primary screen, cell-based, S. cerevisiae, multiplex flow cytometry (AID 1862; in the data active = percent of DMSO control GFP below about 86%;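 also: lower values mimic rapamycin by blocking the RPL19A rise seen in DMSO cells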). The note with it: S. cerevisiae RPL19A-GFP strain, flow cytometry fluorescence, 3 h; at 10 µM; stronger effect = lower value. On the technique in general: In flow cytometry, cells or beads pass a laser one at a time.
Assay [2] in a line: modulators of MEP2-GFP levels in yeast, primary screen, S. cerevisiae, multiplex flow cytometry (AID 1867;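 active = GFP response, as percent of the DMSO control, above the screen-wide mean plus 3 SD, about 139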;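 also: median GFP channel fluorescence of barcode-gated MEP2-GFP cells measured by flow cytometry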). The note with it: S. cerevisiae MEP2-GFP strain, 3 h, at 10 µM, stronger effect = higher value, 100% means same as DMSO wells.
A short description of assay [3]: modulators of CIT2-GFP expression in yeast, primary screen, S. cerevisiae, GFP fusion, multiplex flow cytometry (AID 1870;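 active = percent response above a set limit, the screen-wide mean plus 3 SD, cut at about 130% in these data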;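 also: barcoded CIT2-GFP strain pooled with four other GFP strains with rapamycin as positive control; median GFP fluorescence per well over plate mean of DMSO wells so 100% = DMSO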). The note with it: 3 h, at 10 µM, stronger effect = higher value.
Assay [4] is described as follows: modulators of LAP4-GFP expression in yeast, primary screen, S. cerevisiae, multiplex flow cytometry (AID 1873). The conditions noted are these: 3 h, at 10 µM, stronger effect = higher value.
Assay [5] can be described thus: modulators of AGP1-GFP expression in yeast TOR pathway, primary screen, cell-based, multiplex flow cytometry, S. cerevisiae (AID 1887;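 active = GFP signal above the screen-wide mean plus 3 SD, that is over about 124.5% of the solvent control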;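 also: AGP1-GFP fusion strain of S. cerevisiae within a five-strain barcoded multiplex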). The note with it: 3 h, at 10 µM, stronger effect = higher value.
The nature of assay [6]: inhibitors of CD8+ T cell-vesicle binding, pilot screen, LFA-1/ICAM-1 modulator project, MLPCN validation set, flow cytometry (AID 2523;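 active = response below a set limit, under 55% cells CD8-positive and vesicle-bound, and CD8 cells' 90th-percentile brightness under 279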;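 as to vesicle binding response: mean PE anti-B7-1 fluorescence of CD8+ cells relative to row control; 100% = QL9-loaded vesicles with DMSO vehicle in the same plate row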). The note with it: 2C mouse CD8+ T cells, at 7 µM, stronger effect = lower value; double positive events: measured here: CD8+/vesicle+ event percentage.
Assay [7] addresses Integrin beta-1 (Homo sapiens) + Integrin alpha-4 (Homo sapiens) (UniProt P13612+P05556). Description: inhibition of HUTS-21 binding to VLA-4, pilot screen, VLA-4 allosteric modulator project, U937 cells, HUTS-21 mAb, flow cytometry, validation set (AID 2674;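 active = inhibition above 50%, about 3 SD of the validation set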;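 also: antibody binding induced by the VLA-4 ligand LDV present at three times its Kd; 0% = LDV ligand with antibody and no compound and 100% = antibody without LDV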). The note with it: HUTS-21 LIBS mAb binding, at 6.7 µM, stronger effect = higher value, binding induced by LDV ligand.
Assay [8] can be described thus: superoxide lowering in aged yeast cells, pilot screen, validation compound set (AID 2706;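 active = superoxide response below 65% of plate, a cut near 3 SD across the whole screen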;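 also: yeast exposed to compound for one week at 30 degrees C before staining; 100% = mean of all compound wells on the same plate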). The conditions noted are these: S. cerevisiae aging, superoxide DHE fluorescence; at 10 µM; stronger effect = lower value.
Assay [9] has as its target Beta-adrenergic receptor kinase 1 (Homo sapiens) (UniProt P25098). Description: GRK2 binders displacing RNA aptamer, biochemical, validation, human GRK2, bead flow cytometry (AID 488806;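 active = aptamer binding inhibition above 30%, about 3 SD of noise from non-fluorescent compounds; inactive = inhibition at or below 30%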). The conditions noted are these: bead-bound GRK2, FAM-aptamer displacement, at 10 µM, stronger effect = higher value.
The target in assay [10] is Beta-2 adrenergic receptor (Homo sapiens) (UniProt P07550). Description: beta2AR agonists driving receptor internalization, pilot screen, cell-based, FAP fluorogen, flow cytometry, validation set (AID 504459;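 active = percent response above 42, roughly 3 SD of non-fluorescent test compounds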;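 also: agonist-driven loss of surface beta2AR via internalization measured by FAP dye flow cytometry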). The note with it: Am2.2-beta2AR cells, FAP surface receptor flow cytometry; at 10 µM; stronger effect = higher value.
For assay [11], the target named is AP-2 complex subunit beta (Homo sapiens) (UniProt P63010). Description: inhibitors of arrestin peptide binding to AP2, pilot screen, biochemical, validation set, GST-AP2 beads, flow cytometry (AID 504541;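 active = inhibition above 54%, about 3 SD of non-fluorescent compounds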;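 also: AP2 carries R879A mutation and is captured from E. coli lysate; bead-bound FITC arrestin peptide fluorescence measuring arrestin peptide binding to AP2; 0% = DMSO wells and 100% = excess unlabeled arrestin peptide control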). The note with it: FITC arrestin peptide, at 10 µM, stronger effect = higher value, AP2 beta2 appendage fragment, R879A mutant.
The nature of assay [12]: yeast V-ATPase proton transport modulators, S. cerevisiae, pHLuorin, HTS validation (AID 504600; in the data active = response above about 15%;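 also: plate controls were DMSO for no effect and reference compound for full effect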). The note with it: S. cerevisiae pHLuorin cytosolic pH, at 10 µM, stronger effect = higher value.
Assay [13] relates to anti-desmoglein-3 scFv antibody binding to human DSG3. Description: inhibitors of anti-DSG3 scFv binding to DSG3, pilot screen, biochemical, validation compound set, bead-based, flow cytometry (AID 588368;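 active = binding below the plate cutoff, the plate median minus 3 SD, with a reading above zero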;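 also: signal is the median channel fluorescence of bead-bound GFP antibody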). The conditions noted are these: Protein G beads, DSG3-Fc, scFv-GFP binding, at 10 µM, stronger effect = lower value.
Assay [14] can be described thus: inhibitors of fungal efflux pumps CDR1, CDR2, MDR1, pilot screen, validation compound set, multiplex, phenotypic (AID 588506;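 active = efflux inhibition above 0.42, the validation set average plus 4 SD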;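 also: Nile Red retained in cells so higher fluorescence means more efflux inhibition; 0 = negative control wells and 1 = enniatin B 25 µM full block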). The conditions noted are these: S. cerevisiae pump-expressing triplex, Nile Red efflux flow cytometry; at 10 µM; stronger effect = higher value; the pumps come from Candida albicans.
For assay [15], the target named is ATP-binding cassette sub-family B member 6 (Homo sapiens) (UniProt Q9NP58). Description: ABCB6 transporter inhibitors, pilot screen, K562-ABCB6 cells, flow cytometry, validation set (AID 588550;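 active = inhibition above the screen-wide mean plus 3 SD, about 51%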;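 also: 0% = DMSO wells and 100% = benzethonium chloride 70 µM positive control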). The note with it: K562-ABCB6 porphyrin accumulation, 1 h, at 10 µM, stronger effect = higher value.
A short description of assay [16]: promoters of myeloid differentiation in arrested cells, primary screen, cell-based, GFP/MAC1 double positive, flow cytometry, validation set (AID 588685;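 active = differentiation response of at least 50%, scaled between solvent and reference control, from cells with both markers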;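 also: compound exposure lasts four days before antibody staining and flow analysis; 0% = DMSO wells and 100% = 5 µM fulvestrant positive control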). The note with it: ER-HoxA9 marrow cells, stronger effect = higher value, normalized: vehicle 0, fulvestrant 100.

Chain of Integrin beta-1 (Homo sapiens) + Integrin alpha-4 (Homo sapiens) (P05556 whole entry, looked up): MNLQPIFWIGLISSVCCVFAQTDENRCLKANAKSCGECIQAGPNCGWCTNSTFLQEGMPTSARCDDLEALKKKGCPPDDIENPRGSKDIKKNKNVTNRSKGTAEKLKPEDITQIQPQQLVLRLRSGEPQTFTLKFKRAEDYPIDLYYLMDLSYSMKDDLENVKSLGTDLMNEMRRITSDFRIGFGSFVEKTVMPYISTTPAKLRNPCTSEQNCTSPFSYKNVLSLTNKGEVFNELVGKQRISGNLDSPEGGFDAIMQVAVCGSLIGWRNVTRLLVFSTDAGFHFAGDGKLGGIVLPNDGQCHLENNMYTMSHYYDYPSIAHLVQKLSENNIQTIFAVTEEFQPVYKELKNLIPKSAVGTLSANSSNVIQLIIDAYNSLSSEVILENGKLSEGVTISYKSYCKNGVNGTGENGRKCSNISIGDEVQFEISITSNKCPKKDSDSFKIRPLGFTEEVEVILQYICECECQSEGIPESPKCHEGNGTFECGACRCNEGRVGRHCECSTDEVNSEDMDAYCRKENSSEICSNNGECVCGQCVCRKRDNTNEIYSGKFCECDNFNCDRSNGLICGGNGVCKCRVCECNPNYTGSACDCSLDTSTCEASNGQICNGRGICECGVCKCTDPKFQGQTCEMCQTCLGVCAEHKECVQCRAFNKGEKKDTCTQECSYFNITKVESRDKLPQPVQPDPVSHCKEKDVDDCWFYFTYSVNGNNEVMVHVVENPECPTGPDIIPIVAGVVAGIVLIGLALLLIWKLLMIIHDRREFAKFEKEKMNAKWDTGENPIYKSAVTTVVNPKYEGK
Chain of Integrin beta-1 (Homo sapiens) + Integrin alpha-4 (Homo sapiens) (P13612 whole entry, looked up): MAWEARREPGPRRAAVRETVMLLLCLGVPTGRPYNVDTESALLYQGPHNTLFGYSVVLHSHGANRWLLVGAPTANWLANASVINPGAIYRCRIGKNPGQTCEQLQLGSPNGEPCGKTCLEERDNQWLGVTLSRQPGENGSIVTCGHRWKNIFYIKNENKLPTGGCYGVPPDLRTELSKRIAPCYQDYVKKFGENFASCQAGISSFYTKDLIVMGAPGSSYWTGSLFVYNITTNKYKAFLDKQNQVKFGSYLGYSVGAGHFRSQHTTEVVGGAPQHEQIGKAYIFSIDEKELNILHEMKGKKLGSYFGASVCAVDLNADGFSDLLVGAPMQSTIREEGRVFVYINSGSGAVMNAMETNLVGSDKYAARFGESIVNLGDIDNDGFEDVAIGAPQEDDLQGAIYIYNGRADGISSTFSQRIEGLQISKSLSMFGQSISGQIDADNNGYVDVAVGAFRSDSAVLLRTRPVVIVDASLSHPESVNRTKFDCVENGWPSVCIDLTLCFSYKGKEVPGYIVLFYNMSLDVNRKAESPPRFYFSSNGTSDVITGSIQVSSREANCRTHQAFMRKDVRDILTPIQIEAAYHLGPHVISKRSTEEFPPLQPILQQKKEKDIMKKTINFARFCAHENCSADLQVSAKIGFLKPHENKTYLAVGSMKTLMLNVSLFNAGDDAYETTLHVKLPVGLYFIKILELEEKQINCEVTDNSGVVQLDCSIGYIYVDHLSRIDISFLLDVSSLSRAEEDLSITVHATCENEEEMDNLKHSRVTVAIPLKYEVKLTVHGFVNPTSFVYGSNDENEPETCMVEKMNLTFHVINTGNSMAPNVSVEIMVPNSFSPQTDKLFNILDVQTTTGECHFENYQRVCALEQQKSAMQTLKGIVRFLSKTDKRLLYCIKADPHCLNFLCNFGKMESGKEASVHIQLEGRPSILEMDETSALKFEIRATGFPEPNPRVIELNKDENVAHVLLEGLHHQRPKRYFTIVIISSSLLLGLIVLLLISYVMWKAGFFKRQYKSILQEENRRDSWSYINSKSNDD
Chain of Beta-adrenergic receptor kinase 1 (Homo sapiens) (P25098 whole entry, looked up): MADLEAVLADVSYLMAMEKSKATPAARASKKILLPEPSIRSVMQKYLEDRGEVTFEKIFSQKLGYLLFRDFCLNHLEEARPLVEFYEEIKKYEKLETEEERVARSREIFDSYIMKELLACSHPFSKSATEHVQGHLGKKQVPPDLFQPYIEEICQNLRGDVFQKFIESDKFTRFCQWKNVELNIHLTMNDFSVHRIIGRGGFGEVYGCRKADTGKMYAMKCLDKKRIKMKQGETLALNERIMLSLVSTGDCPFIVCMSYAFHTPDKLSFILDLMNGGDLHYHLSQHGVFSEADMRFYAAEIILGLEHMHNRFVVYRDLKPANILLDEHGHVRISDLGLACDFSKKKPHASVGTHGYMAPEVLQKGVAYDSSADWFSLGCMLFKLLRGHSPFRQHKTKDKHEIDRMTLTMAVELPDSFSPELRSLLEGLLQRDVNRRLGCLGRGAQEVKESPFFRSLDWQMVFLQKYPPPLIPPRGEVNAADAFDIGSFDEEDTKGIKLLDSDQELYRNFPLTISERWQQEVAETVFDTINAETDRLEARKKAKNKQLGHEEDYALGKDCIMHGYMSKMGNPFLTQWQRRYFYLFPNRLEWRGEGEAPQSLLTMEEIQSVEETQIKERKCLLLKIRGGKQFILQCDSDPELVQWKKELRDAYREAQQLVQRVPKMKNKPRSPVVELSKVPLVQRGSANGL
Chain of Beta-2 adrenergic receptor (Homo sapiens) (P07550 whole entry, looked up): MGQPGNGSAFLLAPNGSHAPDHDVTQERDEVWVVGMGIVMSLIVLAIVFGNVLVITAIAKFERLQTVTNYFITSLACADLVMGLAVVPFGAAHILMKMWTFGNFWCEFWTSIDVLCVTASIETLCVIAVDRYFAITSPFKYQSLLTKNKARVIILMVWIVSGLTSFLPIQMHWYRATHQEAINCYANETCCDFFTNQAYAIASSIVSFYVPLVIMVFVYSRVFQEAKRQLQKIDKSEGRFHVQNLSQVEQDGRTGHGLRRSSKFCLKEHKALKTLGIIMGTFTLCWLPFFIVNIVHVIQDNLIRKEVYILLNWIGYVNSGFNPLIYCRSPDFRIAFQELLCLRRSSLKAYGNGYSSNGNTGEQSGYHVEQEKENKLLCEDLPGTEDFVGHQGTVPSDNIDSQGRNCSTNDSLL
Chain of AP-2 complex subunit beta (Homo sapiens) (P63010 whole entry, looked up, the tested form may be a part, one chain of several): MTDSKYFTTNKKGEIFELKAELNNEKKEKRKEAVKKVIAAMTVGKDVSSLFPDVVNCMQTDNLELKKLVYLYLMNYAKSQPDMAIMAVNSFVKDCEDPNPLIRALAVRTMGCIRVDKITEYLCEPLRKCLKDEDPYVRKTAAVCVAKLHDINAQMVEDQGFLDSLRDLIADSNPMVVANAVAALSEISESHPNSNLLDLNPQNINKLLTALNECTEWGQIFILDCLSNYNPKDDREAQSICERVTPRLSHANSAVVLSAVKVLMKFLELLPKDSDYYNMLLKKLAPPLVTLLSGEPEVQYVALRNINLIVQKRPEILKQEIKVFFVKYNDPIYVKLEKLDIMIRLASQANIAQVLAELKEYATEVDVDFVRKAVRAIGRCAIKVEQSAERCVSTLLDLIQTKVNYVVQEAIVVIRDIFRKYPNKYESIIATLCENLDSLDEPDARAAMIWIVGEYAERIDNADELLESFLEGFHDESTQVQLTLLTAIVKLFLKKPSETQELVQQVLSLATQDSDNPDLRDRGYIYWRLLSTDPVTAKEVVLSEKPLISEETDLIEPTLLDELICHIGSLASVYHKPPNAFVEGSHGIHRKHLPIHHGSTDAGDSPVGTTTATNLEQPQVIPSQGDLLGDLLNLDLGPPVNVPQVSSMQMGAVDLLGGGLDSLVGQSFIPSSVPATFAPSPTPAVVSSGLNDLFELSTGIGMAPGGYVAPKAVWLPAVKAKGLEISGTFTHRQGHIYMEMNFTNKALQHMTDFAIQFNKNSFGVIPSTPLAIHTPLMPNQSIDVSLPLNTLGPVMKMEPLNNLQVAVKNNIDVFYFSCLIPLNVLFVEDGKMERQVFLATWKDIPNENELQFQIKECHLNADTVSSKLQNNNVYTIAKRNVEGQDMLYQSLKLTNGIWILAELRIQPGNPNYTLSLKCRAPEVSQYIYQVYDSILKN
Chain of ATP-binding cassette sub-family B member 6 (Homo sapiens) (Q9NP58 whole entry, looked up): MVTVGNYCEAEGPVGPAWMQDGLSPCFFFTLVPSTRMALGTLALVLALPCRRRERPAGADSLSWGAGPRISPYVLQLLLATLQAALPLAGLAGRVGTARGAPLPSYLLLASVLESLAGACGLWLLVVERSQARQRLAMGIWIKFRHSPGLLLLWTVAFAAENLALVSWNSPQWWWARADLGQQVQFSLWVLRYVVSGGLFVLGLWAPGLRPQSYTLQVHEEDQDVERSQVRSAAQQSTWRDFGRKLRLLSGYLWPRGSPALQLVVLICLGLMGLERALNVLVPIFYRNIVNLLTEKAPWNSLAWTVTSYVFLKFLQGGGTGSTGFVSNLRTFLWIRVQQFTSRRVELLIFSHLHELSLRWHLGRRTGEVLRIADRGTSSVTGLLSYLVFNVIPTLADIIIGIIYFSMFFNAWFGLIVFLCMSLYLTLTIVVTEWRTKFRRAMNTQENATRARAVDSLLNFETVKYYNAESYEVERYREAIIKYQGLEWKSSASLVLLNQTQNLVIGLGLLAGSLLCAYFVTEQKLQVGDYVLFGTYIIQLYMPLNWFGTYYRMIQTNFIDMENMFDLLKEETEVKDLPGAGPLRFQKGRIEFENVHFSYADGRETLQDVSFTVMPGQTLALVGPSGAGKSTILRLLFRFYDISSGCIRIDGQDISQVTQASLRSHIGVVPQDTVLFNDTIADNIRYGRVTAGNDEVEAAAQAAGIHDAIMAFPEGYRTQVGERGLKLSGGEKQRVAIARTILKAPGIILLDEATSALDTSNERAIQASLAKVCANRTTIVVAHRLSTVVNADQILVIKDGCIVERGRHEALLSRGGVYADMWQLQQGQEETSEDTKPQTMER

By inhibition is commonly meant the relative decrease from the control value, in per cent. `CC1(C)C(=O)OC(c2cccs2)C2(CCCCC2)C1=O` (stereo not given): the percent of DMSO control GFP in [1] is 99.2% (inactive). Besides, the values for the GFP response vs DMSO in assay [2] and in assay [4] were 108% (inactive) and 105% (inactive), respectively. The percent response of DMSO control in assay [3] is 96.6% (inactive). For the same compound, the GFP response, % of DMSO in assay [5] was 97.5% (inactive). For the same compound, in assay [6], the double positive events was 61.1%. Further, the vesicle binding response in assay [6] is 228% (inactive). Besides, the inhibition in [7] was -18.1% (inactive); in [11], 44.8% (inactive); in assay [15] it was 2% (inactive). The superoxide response (% of plate) in [8] was 109% (inactive). Moreover, the aptamer binding inhibition in assay [9] is 0% (inactive). In addition, the response in [10] is 3.42% (inactive); in [12], -2.62% (inactive). The binding (% of control) in assay [13] was 97.4% (inactive). Also, the efflux inhibition (fraction of control) in [14] was -0.01 (inactive). The differentiation response in assay [16] was 53% (active).
Regarding `CN(C(=O)C(Cl)Cl)c1ccc(OC(=O)c2ccco2)cc1`, the percent of DMSO control GFP in [1] was 99% (inactive). Also, the GFP response vs DMSO is 105% (inactive) in assay [2] and 98% (inactive) in assay [4]. Moreover, the percent response of DMSO control in assay [3] was 97.8% (inactive). The GFP response, % of DMSO in assay [5] was 96.8% (inactive). Besides, the double positive events in assay [6] was 59.3%. Moreover, the vesicle binding response in assay [6] is 90.2% (inactive). Also, the inhibition in assay [7] is -1.49% (inactive); in assay [11] it was 15.3% (inactive); in assay [15], 7% (inactive). For the same compound, the superoxide response (% of plate) in [8] is 94% (inactive). For the same compound, in assay [9], the aptamer binding inhibition is 4% (inactive). Moreover, the response in assay [10] is 5.41% (inactive); in assay [12], -0.32% (inactive). Besides, the binding (% of control) in assay [13] was 99% (inactive). Further, the efflux inhibition (fraction of control) in assay [14] is -0.04 (inactive). For the same compound, the differentiation response in [16] was -3.67% (inactive).
On to `CCn1c(N2CCN(CC(=O)c3c(C)n(C)c4ccc(OC)cc34)CC2)nc2c1c(=O)[nH]c(=O)n2C`, for which the percent of DMSO control GFP in assay [1] is 101% (inactive). The GFP response vs DMSO in [2] was 104% (inactive); in assay [4], 91.4% (inactive). In assay [3], the percent response of DMSO control is 97.8% (inactive). The GFP response, % of DMSO in [5] is 99.9% (inactive). Also, the double positive events in assay [6] is 60%. Moreover, the vesicle binding response in assay [6] was 206% (inactive). Besides, the figures for the inhibition in assay [7], in assay [11] and in assay [15] were -18.1% (inactive), 12.1% (inactive) and 23% (inactive), respectively. Further, the superoxide response (% of plate) in assay [8] was 100% (inactive). In addition, the aptamer binding inhibition in assay [9] was 1% (inactive). For the same compound, the results for the response in assay [10] and in assay [12] were -1.41% (inactive) and -2.91% (inactive), respectively. In addition, the binding (% of control) in assay [13] is 101% (inactive). Further, the efflux inhibition (fraction of control) in assay [14] is -0.26 (inactive). Besides, in assay [16], the differentiation response is -2.69% (inactive).
On to `COc1cccc(CC2CC(=O)N(c3ccc4c(C)cc(=O)oc4c3)C2=O)c1` (stereo not given), for which the percent of DMSO control GFP in assay [1] was 99.5% (inactive). The GFP response vs DMSO was 106% (inactive) in assay [2] and 132% (inactive) in assay [4]. For the same compound, the percent response of DMSO control in [3] was 87.2% (inactive). The GFP response, % of DMSO in [5] is 97.1% (inactive). In assay [6], this compound returned a double positive events of 61%. Further, in assay [6], the vesicle binding response was 238% (inactive). For the same compound, the figures for the inhibition in [7], in assay [11] and in [15] were -0.43% (inactive), -2.24% (inactive) and 4% (inactive), respectively. Further, the superoxide response (% of plate) in assay [8] is 93.9% (inactive). Also, the aptamer binding inhibition in assay [9] is 2% (inactive). The results for the response in assay [10] and in assay [12] were 5.39% (inactive) and 8.95% (inactive), respectively. In assay [13], the binding (% of control) is 98.9% (inactive). Also, in assay [14], the efflux inhibition (fraction of control) is -0.06 (inactive). Moreover, the differentiation response in [16] was 39.2% (inactive).
As to `CC1(C#CC[N+]2(C)CCCCC2)CCC2C(O1)c1ccccc1OC2(C)C` (stereo not given), in assay [1], the percent of DMSO control GFP is 103% (inactive). In addition, the GFP response vs DMSO in [2] is 102% (inactive); in assay [4], 91.5% (inactive). Besides, in assay [3], the percent response of DMSO control was 107% (inactive). Besides, in assay [5], the GFP response, % of DMSO is 106% (inactive). Besides, in [6], the double positive events worked out at 60.2%. Moreover, in assay [6], the vesicle binding response was 95.6% (inactive). The inhibition in assay [7] was -6.45% (inactive); in assay [11] it was -11.4% (inactive); in assay [15] it was -6% (inactive). The superoxide response (% of plate) in [8] is 101% (inactive). Moreover, the aptamer binding inhibition in assay [9] was -11% (inactive). For the same compound, the response in assay [10] is 5.86% (inactive); in assay [12] it was 2.59% (inactive). The binding (% of control) in assay [13] is 101% (inactive). Moreover, in assay [14], the efflux inhibition (fraction of control) was 0.07 (inactive). For the same compound, the differentiation response in assay [16] is -10.4% (inactive).
